This passage reports AC50 and outcome results from PubChem BioAssay (EPA / NIEHS).

Where “and” joins values, the source holds several entries; their conditions need not be identical. Equal values may be shown once. Inconclusive results are not listed. Calls of active or inactive are those of the source. The calls were made as follows, unless noted: active = hit-call score of the fitted dose curve at least 0.9, where 1 is the maximum; inactive = score below 0.9.

The target in test [1] is Nuclear respiratory factor 1 (Homo sapiens) (UniProt Q16656). In words: ATG_NRF1_CIS: Attagene CIS-FACTORIAL HepG2 Assay for human Nuclear Respiratory Factor 1 (NRF1) Orphan Gene (AID 2282987). The settings on record: HepG2 NRF1 cis-element reporter, Attagene multiplex; actives raise or lower the signal. Put shortly: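 Transcriptional reporter readout, one component of a 52-endpoint multiplexed HepG2 panel. Exposure 24 h; mRNA detected via RT-PCR and fluorescent capillary electrophoresis; fitting in both directions against DMSO.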

The target in test [2] is Myc proto-oncogene protein (Homo sapiens) (UniProt P01106). In words: ATG_Myc_CIS: Attagene CIS-FACTORIAL HepG2 Assay for human Myelocytomatosis (Myc) Proto-Oncogene Transcription Factor (AID 2282990). Particulars: HepG2, Attagene cis-reporter transcription factor activity; actives raise or lower the signal. Put shortly:
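HepG2 cells transiently transfected with multiple cis-promoter-driven reporter transcription units, so endogenous TF activity is read. After 24 h compound exposure, reporter mRNA was quantified by RT-PCR, 6-FAM labelling, HpaI digestion and capillary electrophoresis; bidirectional fit versus DMSO.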

The nature of test [3]: ATG_NF_kB_CIS: Attagene CIS-FACTORIAL HepG2 Assay for human Nuclear Factor Kappa B (NF-kB) (AID 2282991). Particulars: HepG2 Attagene cis-factorial NF-kB reporter mRNA; actives raise or lower the signal. In a few lines: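 HepG2, transient multi-reporter transfection, cis promoter elements (endogenous TFs). 24 h exposure. Total RNA → RT → PCR → 6-FAM label → HpaI → CE. Gain/loss vs DMSO.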

The nature of test [4]: ATG_NRF2_ARE_CIS: Attagene CIS-FACTORIAL HepG2 Assay for human Nuclear Factor Erythroid 2 Related Factor 2 (NFR2) response to Antioxidant Response Elements (ARE) (AID 2282992). Particulars: HepG2 Attagene ARE/NRF2 reporter, transcription factor activity; actives raise or lower the signal. In a few lines: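 Endogenous transcription factor activity read out as reporter transcript levels (RT-PCR plus capillary electrophoresis, fluorescence) in transiently transfected HepG2 cells. Measured at 24 h after dosing; gain or loss of signal fitted versus DMSO.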

A short description of test [5]: ATG_Oct_MLP_CIS: Attagene CIS-FACTORIAL HepG2 Assay for human Octamer-Binding Transcription Factor (Oct) (AID 2282993). The settings on record: HepG2 Attagene cis-factorial Oct reporter, mRNA; actives raise or lower the signal. Put shortly:
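Transient MRTU transfection of HepG2 → 24 h compound treatment → RNA isolation, reverse transcription, PCR → 6-FAM primer extension, HpaI digest → capillary electrophoresis. Activity fitted both directions against DMSO.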

Test [6] concerns the target Cellular tumor antigen p53 (Homo sapiens) (UniProt P04637). As to the kind of experiment: ATG_p53_CIS: Attagene CIS-FACTORIAL HepG2 Assay for human p53 Transcription Factor (AID 2282994). The settings on record: HepG2 p53 cis-element reporter, Attagene mRNA; actives raise or lower the signal. In a few lines:
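Endogenous p53 activity read in transiently transfected HepG2 from a cis-element-driven reporter transcript after 24 h exposure. RNA reverse-transcribed, PCR-amplified, fluorescently labelled and sized by capillary electrophoresis; gain or loss fitted against DMSO baseline.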

A short description of test [7]: BSK_3C_TissueFactor: BioMAP Diversity Plus: 3C Assay for Tissue Factor Biomarker Activity (AID 2282997). Particulars: BioMAP 3C HUVEC, tissue factor biomarker readout; actives raise or lower the signal. Put shortly: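 Tissue factor on primary human umbilical vein endothelium was read by ELISA 24 h after dosing, gain or loss relative to DMSO. Cytotoxicity ran alongside via SRB (0.1%, TCA-fixed, 560 nm).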

The nature of test [8]: BSK_3C_VCAM1: BioMAP Diversity Plus: 3C Assay for Vascular cell adhesion molecule 1 (VCAM1) Biomarker Activity (AID 2282999). Particulars: BioMAP 3C HUVEC, VCAM1 ELISA, cytokine-stimulated; actives raise or lower the signal. In a few lines: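 Vascular primary endothelium (human umbilical vein) was exposed to chemicals and assayed 24 h later. VCAM-1 levels came from ELISA, with DMSO serving as baseline for bidirectional fitting.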
For orientation: ELISA stands for enzyme-linked immunosorbent assay.

Test [9] in a line: BSK_4H_Eotaxin3: BioMAP Diversity Plus: 4H Assay for Eotaxin 3 Biomarker Activity (AID 2283000).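 As to outcome: CCL26 protein level quantified by ELISA in parallel with SRB cytotoxicity check.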 Particulars: primary human endothelial cells (HUVEC); actives raise or lower the signal. Put shortly:
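Human umbilical vein endothelial cells (BSK_4H system) dosed with test chemical; Eotaxin-3 (CCL26) measured by ELISA 24 h after dosing. Bidirectional curve fitting relative to DMSO negative control as baseline.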

The target in test [10] is human Peroxisome Proliferator-activated Receptor alpha (PPARa), PPARA (gene 5465) (UniProt Q07869). In words: ATG_PPARa_TRANS: Attagene TRANS-FACTORIAL HepG2 Assay for human Peroxisome Proliferator-activated Receptor alpha (PPARa) (AID 2283001; active = hit-call score of the fitted dose curve at least 0.9, where 1 is the maximum). Put shortly:
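Cells (HepG2) are transfected with multiple reporter transcription units, exposed to chemical for 24 h, then total RNA is reverse-transcribed and amplified. Labelled products are quantified by capillary electrophoresis; induction is referenced to DMSO.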

In test [11] the target is human Peroxisome Proliferator-activated Receptor delta (PPARd), PPARD (gene 5467) (UniProt Q03181). As to the kind of experiment: ATG_PPARd_TRANS: Attagene TRANS-FACTORIAL HepG2 Assay for human Peroxisome Proliferator-activated Receptor delta (PPARd) (AID 2283002; active = hit-call score of the fitted dose curve at least 0.9, where 1 is the maximum). Put shortly: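 HepG2 cells transiently transfected with multiplexed GAL4-UAS reporter units and exogenous chimeric NR-Gal4 proteins; 24 h compound exposure. Reporter mRNA measured by RT-PCR, 6-FAM labelling, HpaI digestion and capillary electrophoresis; gain of signal versus DMSO.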

Read-out in test [12]: Intercellular Adhesion Molecule 1 (ICAM1), ICAM1 (gene 3383)
As to the kind of experiment: BSK_3C_ICAM1: BioMAP Diversity Plus: 3C Assay for Intercellular Adhesion Molecule 1 (ICAM1) Biomarker Activity (AID 2283003). The settings on record: primary human endothelial cells (HUVEC); actives raise or lower the signal. In a few lines: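 Chemicals are dosed onto primary human umbilical vein endothelium (3C system). After 24 h, ICAM-1 is measured by ELISA, and responses are fitted bidirectionally relative to DMSO.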

In test [13] the target is Retinoic acid receptor alpha (Homo sapiens) (UniProt P10276). In words: ATG_RARa_TRANS: Attagene TRANS-FACTORIAL HepG2 Assay for human Retinoic Acid Receptor alpha (RARa) (AID 2283005; active = hit-call score of the fitted dose curve at least 0.9, where 1 is the maximum). In a few lines: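 HepG2 cells transiently transfected with multiple reporter units expressing chimeric RARα-GAL4 fusion, with GAL4-UAS-driven reporters. After 24 h compound exposure, reporter mRNA induction quantified by RT-PCR and capillary electrophoresis with fluorescent labeling; gain-of-signal fitted relative to DMSO control.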

A short description of test [14]: BSK_3C_Proliferation: Cell Proliferation Assessment in the BioMAP Diversity Plus: 3C Assay (AID 2283006).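 As to AC50: potency may reflect either rise or fall in cell number versus DMSO.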 The settings on record: primary human endothelial cells (HUVEC). In a few lines: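 Cells (human umbilical vein endothelial, sub-confluent) receive test chemical; after 48 h they are fixed in 10% trichloroacetic acid, stained with 0.1% SRB and read at 560 nm. Activity is referenced to DMSO, fitting increases and decreases.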

Test [15] concerns the target Peroxisome proliferator-activated receptor gamma (Homo sapiens) (UniProt P37231). In words: ATG_PPARg_TRANS: Attagene TRANS-FACTORIAL HepG2 Assay for human Peroxisome Proliferator-activated Receptor-gamma (PPARg) (AID 2283007; active = hit-call score of the fitted dose curve at least 0.9, where 1 is the maximum). Put shortly: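 Multiplexed reporter transcription units in HepG2, 24 h dosing, reporter transcripts quantified by fluorescent RT-PCR and capillary electrophoresis. Increase over DMSO scored.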

Test [16] deals with Nuclear receptor subfamily 1 group I member 2 (Homo sapiens) (UniProt O75469). In words: ATG_PXR_TRANS: Attagene TRANS-FACTORIAL HepG2 Assay for human Pregnane X Receptor (PXR) (AID 2283008; active = hit-call score of the fitted dose curve at least 0.9, where 1 is the maximum). In a few lines: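 Transactivation by exogenous PXR–GAL4 fusion measured as reporter transcript induction after 24 h compound treatment of transfected human HepG2 cells. Read-out via RT-PCR and capillary electrophoresis of labelled fragments, fitted upward relative to DMSO.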

Test [17] addresses human Retinoic Acid Receptor gamma (RARg), RARG (gene 5916) (UniProt P13631). In words: ATG_RARg_TRANS: Attagene TRANS-FACTORIAL HepG2 Assay for human Retinoic Acid Receptor gamma (RARg) (AID 2283009; active = hit-call score of the fitted dose curve at least 0.9, where 1 is the maximum). Put shortly:
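TRANS format measured activity of exogenous NR-GAL4 fusion (RARg) in transfected HepG2 liver cells after 24 h dosing. Induced reporter RNA was detected by RT-PCR/capillary electrophoresis fluorescence, analysed in the positive direction against DMSO.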

A short description of test [18]: BSK_3C_uPAR: BioMAP Diversity Plus: 3C Assay for Urokinase-type plasminogen activator receptor (uPAR) Biomarker Activity (AID 2282998). Particulars: BioMAP 3C HUVEC, uPAR biomarker ELISA; actives raise or lower the signal. In a few lines: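 ELISA readout of uPAR on human vascular endothelium (umbilical vein primary cells), taken 24 h after chemical dosing. Increases and decreases are both fitted relative to DMSO vehicle.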

Test [19] deals with human Retinoic Acid Receptor beta (RARb), RARB (gene 5915) (UniProt P10826). As to the kind of experiment: ATG_RARb_TRANS: Attagene TRANS-FACTORIAL HepG2 Assay for human Retinoic Acid Receptor beta (AID 2283004; active = hit-call score of the fitted dose curve at least 0.9, where 1 is the maximum). In a few lines:
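Induction of reporter mRNA from a chimeric RARb-Gal4 construct was measured by RT-PCR, FAM labelling, HpaI digestion and capillary electrophoresis. Measurements followed 24 h compound treatment of transiently transfected human HepG2 liver cells, with DMSO as baseline.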

A word on the AC50: it is the concentration giving half of the maximal activity seen.

Chain of human Peroxisome Proliferator-activated Receptor delta (PPARd), PPARD (gene 5467) (Q03181 whole entry, looked up, the tested form may be a part): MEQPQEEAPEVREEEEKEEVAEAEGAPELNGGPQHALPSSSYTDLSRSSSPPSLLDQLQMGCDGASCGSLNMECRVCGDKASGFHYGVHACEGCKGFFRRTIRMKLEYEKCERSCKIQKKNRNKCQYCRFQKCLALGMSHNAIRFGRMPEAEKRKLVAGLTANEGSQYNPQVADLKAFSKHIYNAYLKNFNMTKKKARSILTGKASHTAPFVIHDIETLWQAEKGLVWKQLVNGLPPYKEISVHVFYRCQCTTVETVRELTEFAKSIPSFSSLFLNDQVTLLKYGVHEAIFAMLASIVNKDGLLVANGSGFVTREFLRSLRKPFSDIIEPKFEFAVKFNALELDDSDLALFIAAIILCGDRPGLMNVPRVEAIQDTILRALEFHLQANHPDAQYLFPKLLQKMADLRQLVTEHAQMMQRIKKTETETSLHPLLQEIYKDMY
Chain of Retinoic acid receptor alpha (Homo sapiens) (P10276 whole entry, looked up, the tested form may be a part): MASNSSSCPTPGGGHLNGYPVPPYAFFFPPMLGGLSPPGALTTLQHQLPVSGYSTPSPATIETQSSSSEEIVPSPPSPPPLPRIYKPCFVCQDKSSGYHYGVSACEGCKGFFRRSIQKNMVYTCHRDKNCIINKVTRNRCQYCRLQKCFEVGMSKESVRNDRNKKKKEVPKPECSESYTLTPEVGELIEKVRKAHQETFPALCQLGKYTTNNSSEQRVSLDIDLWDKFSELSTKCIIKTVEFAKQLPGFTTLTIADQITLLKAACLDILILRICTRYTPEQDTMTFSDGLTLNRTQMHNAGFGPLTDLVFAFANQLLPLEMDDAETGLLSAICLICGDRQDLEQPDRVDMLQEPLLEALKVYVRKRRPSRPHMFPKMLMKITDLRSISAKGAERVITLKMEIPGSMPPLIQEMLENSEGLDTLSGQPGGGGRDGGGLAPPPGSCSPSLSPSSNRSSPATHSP
Chain of Myc proto-oncogene protein (Homo sapiens) (P01106 whole entry, looked up): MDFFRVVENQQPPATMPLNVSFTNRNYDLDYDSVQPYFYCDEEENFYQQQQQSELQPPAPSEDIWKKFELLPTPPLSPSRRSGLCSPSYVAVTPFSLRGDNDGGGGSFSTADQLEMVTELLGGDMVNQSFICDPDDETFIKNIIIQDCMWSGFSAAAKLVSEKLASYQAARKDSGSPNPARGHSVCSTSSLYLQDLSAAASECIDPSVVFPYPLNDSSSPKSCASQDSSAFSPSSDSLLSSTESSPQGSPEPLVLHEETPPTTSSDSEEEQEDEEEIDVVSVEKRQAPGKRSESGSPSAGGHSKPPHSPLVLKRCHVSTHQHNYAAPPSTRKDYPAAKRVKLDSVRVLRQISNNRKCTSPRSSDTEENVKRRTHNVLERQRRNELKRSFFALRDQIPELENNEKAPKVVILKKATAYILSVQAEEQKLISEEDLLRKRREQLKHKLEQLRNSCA
Chain of Nuclear receptor subfamily 1 group I member 2 (Homo sapiens) (O75469 whole entry, looked up, the tested form may be a part): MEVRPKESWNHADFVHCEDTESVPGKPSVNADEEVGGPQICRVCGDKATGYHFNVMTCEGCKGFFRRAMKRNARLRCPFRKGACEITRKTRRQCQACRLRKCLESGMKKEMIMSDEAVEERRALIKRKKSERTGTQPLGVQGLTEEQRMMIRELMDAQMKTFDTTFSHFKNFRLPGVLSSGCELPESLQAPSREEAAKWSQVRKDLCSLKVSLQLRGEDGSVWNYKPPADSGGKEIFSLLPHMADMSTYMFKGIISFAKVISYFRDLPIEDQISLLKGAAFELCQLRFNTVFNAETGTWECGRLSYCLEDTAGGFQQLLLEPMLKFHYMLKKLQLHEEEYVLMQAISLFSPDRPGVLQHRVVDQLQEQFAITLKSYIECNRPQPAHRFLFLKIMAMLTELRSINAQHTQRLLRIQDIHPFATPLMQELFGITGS
Chain of Cellular tumor antigen p53 (Homo sapiens) (P04637 whole entry, looked up): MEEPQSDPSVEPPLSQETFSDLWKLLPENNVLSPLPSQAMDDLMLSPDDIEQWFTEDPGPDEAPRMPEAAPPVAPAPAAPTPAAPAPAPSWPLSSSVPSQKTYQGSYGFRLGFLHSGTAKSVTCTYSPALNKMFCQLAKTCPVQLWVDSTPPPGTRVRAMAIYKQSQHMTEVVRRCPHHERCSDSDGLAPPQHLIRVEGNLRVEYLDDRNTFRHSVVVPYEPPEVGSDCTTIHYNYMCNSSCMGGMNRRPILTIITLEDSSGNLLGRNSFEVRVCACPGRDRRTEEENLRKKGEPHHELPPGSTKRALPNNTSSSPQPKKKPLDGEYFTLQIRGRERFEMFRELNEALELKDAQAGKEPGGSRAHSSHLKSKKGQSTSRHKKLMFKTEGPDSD
Chain of Peroxisome proliferator-activated receptor gamma (Homo sapiens) (P37231 whole entry, looked up): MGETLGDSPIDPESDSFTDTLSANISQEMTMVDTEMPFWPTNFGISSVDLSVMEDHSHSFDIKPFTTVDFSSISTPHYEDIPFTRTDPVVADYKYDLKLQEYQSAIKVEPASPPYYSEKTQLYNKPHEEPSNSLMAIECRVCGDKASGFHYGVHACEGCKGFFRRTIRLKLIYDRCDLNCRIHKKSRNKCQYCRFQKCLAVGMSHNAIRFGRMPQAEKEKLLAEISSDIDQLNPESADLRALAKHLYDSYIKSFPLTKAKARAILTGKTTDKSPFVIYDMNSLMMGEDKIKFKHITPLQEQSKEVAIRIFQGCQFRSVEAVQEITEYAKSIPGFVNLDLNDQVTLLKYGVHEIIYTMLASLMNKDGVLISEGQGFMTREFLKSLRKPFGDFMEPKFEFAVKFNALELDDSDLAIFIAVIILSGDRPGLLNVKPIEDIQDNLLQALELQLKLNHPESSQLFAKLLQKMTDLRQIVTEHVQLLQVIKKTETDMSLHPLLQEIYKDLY
Chain of Nuclear respiratory factor 1 (Homo sapiens) (Q16656 whole entry, looked up): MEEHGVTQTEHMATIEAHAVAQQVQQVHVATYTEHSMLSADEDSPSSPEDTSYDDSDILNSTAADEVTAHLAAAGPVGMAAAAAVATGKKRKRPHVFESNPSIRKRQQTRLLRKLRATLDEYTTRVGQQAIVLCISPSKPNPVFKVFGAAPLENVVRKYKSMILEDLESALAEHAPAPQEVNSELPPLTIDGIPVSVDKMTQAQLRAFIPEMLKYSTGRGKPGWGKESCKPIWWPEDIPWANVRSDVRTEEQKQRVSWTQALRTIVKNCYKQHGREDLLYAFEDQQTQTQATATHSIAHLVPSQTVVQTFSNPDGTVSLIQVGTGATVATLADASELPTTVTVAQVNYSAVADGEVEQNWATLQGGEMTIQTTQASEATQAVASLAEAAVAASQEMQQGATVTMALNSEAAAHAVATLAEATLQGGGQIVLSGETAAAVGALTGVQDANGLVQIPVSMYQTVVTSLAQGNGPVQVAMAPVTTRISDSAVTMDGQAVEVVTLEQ
Chain of human Peroxisome Proliferator-activated Receptor alpha (PPARa), PPARA (gene 5465) (Q07869 whole entry, looked up): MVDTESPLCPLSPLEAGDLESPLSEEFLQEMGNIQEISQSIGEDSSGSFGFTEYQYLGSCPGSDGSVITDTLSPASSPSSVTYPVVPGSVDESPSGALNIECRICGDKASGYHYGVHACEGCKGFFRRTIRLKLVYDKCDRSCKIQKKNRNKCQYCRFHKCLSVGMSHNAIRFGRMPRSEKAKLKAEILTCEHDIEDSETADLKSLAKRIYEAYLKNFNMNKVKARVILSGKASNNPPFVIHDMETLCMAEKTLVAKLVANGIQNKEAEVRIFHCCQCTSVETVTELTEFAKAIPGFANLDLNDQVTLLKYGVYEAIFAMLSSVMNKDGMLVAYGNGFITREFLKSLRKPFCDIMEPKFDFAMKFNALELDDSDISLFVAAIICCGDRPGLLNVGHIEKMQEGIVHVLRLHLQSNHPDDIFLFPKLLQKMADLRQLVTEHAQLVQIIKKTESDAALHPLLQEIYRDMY
Chain of human Retinoic Acid Receptor gamma (RARg), RARG (gene 5916) (P13631 whole entry, looked up, the tested form may be a part): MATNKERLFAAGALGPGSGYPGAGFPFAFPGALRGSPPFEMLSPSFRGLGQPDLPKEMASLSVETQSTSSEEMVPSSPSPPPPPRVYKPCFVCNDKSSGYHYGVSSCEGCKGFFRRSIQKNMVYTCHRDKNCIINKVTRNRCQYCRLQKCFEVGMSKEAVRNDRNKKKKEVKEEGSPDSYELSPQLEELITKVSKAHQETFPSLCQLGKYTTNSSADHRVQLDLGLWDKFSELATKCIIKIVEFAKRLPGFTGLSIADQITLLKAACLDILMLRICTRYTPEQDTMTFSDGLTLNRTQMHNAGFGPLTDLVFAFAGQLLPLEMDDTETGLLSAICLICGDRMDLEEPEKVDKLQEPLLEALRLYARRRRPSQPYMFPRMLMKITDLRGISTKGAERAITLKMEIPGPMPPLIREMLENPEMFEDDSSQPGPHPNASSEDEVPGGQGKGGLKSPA
Chain of human Retinoic Acid Receptor beta (RARb), RARB (gene 5915) (P10826 whole entry, looked up, the tested form may be a part): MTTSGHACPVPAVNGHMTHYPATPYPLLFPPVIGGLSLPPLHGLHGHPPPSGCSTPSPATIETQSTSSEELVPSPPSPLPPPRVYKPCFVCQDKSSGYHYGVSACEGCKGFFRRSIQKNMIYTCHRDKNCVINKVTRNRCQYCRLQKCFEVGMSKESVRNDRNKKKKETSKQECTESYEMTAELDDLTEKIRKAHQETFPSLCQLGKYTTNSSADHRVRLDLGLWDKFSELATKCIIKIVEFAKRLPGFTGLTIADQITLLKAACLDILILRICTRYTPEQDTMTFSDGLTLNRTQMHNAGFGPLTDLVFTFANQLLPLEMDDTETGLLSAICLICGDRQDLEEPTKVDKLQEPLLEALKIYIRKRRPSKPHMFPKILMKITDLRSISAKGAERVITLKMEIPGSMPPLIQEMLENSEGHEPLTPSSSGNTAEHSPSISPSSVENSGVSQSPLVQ

For the molecule `O=C1C=CC(=O)N1c1ccc(Cc2ccc(N3C(=O)C=CC3=O)cc2)cc1`, the AC50 is 60.1 µM (active) in test [1]; 11.2 µM (active) in test [3]; 33.4 µM (active) in test [4]; 5.47 µM (active) in test [7]; 7.45 µM (active) in [8]; 6.05 µM (active) in test [9]. Moreover, the AC50 in test [12] is 9.7 µM (active); in test [14] it was 3.52 µM (active). In addition, the molecule was classed as inactive in test [2], in [5], in test [6], in test [10], in test [11] and in test [13]. The result in test [15] and in test [16] was inactive.
Take `OCCCc1cccnc1`: the outcome in [1], in test [2], in test [3], in test [4], in [5] and in test [6] was inactive. Also, the molecule was called inactive in [11], in [13], in test [15], in test [16] and in [17].
With `O=C=NCc1cccc(CN=C=O)c1`, the call in [1], in [2], in test [3], in test [4], in [5] and in test [6] was inactive. In addition, the result in test [7], in test [18], in test [8], in [9], in test [11] and in test [12] was inactive. In addition, the outcome in test [14] and in [16] was inactive.
Take `OCCCC(F)(F)C(F)(F)C(F)(F)C(F)(F)C(F)(F)C(F)(F)C(F)(F)C(F)(F)F`: the result in test [1], in [2], in test [3], in [4], in [5] and in test [11] was inactive. For the same molecule, the result in test [19], in test [13], in [15], in [16] and in [17] was inactive. For the same molecule, the AC50 in [6] is 30.7 µM (active); in test [7], 13.1 µM (active) and 26.1 µM (active); in test [8] it was 39.9 µM (active) and 46 µM (active); in test [9] it was 18.9 µM (active) and 31.8 µM (active); in test [12] it was 22.4 µM (active) and 45.5 µM (active); in test [14] it was 7.56 µM (active) and 9.56 µM (active).
On to `NC(=O)C(F)(F)C(F)(F)C(F)(F)C(F)(F)C(N)=O`, for which the outcome in test [1], in test [2], in test [3], in [4], in test [5] and in test [6] was inactive. In addition, the result in test [7], in [8], in test [9], in test [10], in test [11] and in test [12] was inactive. Moreover, the result in test [14], in test [15] and in test [16] was inactive.
